Compounds with a hit are over-represented: about 4% of the library has one in this group of screens.
KCC2 mod = KCC2 cotransporter modulators, thallium flux, primary screen, cell-based, HEK293 KCC2, FluoZin-2 fluorescence, MLSMR | B-score of Tl+ flux slope (higher = more flux/activation; lower = inhibition) at 10 µM | KCC2 cells, thallium flux FluoZin-2 fluorescence | 190,000 compounds, 2.2% hits;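 active = thallium flux slope and its plate-corrected score both differing from the plate sample mean at a set confidence after two filtering rounds, in either direction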;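 also: slope of fluorescence scaled to starting intensity during 10 to 20 s after thallium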
Target sequence (Q9H2X9 whole entry, looked up): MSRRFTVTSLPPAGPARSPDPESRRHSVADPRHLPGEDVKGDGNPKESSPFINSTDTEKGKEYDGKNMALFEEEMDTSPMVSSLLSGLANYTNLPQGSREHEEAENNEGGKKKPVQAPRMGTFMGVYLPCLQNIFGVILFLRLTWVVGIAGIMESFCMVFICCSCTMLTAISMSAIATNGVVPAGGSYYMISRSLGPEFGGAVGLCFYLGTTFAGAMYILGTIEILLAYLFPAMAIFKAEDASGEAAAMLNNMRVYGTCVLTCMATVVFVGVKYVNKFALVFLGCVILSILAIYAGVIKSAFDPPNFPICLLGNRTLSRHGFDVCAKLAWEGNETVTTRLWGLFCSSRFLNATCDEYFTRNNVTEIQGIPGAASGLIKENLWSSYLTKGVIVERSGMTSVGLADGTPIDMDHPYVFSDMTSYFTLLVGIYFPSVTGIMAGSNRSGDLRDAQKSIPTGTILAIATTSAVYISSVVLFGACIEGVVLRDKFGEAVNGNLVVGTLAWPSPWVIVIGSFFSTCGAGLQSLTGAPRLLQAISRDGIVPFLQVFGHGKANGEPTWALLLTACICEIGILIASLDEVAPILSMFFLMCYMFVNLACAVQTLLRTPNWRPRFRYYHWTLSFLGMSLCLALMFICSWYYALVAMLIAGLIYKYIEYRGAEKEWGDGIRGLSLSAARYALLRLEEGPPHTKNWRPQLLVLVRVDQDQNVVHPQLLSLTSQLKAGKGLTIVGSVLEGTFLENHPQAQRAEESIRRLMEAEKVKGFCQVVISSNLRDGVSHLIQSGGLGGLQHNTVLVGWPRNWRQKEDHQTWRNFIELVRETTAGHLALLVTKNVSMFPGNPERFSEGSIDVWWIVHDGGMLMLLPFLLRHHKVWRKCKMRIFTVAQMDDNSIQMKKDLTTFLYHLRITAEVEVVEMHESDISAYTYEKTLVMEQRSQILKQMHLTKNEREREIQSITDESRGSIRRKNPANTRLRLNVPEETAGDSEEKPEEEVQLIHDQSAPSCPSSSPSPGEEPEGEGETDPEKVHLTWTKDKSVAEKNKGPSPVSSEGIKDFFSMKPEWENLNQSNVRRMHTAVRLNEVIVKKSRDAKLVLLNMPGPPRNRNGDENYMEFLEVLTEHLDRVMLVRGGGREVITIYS
HSV replic up = enhancers of HSV replication in host cells, fold increase, host cell viability. HSV replication augmentation in cells. 220,000 compounds, 0.005% hits. AID 1956, 2009. maximum fold increase; in the data active = maximum fold increase above about 1.5; tested in PC3 cells
Measles CPE = compounds protecting cells from measles virus cytopathic effect, primary screen, measles RdRp inhibitor project, single point, MLSMR library, absorbance | Measles virus-infected cells, CPE protection | protection (pct of control), % at 4 µM | 140,000 compounds, 1.5% hits | AID 841, 2007; in the data active = protection mostly above about 24%, no sharp cut-off; inactive = mostly below about 26%
Arbovirus anti = antivirals against arbovirus infection, primary screen, cell-based, full library, 10K replicate subset; arbovirus infection cell-based antiviral screen; inhibition, % at 10 µM; 200,000 compounds, 0.37% hits; AID 1251, 2008; in the data active = inhibition above about 30%
ROMK primary = ROMK potassium channel modulators, primary screen, cell-based, thallium flux, MLSMR library; ATP-sensitive inward rectifier potassium channel 1 (Homo sapiens), P48048; Tet-inducible ROMK, thallium flux fluorescence; actives lie on both sides; B-score at 10 µM; 130,000 compounds, 2% hits; AID 1918, 2009;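 active = signal ratio slope over the read window, or its plate-corrected B-score, at least 3 SD from the plate mean, either direction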;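 also: B-score of the F/F0 ratio slope over 7 to 12 s after thallium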
* = called active by the depositor.

`NC(=O)c1ccc(-n2nnnc2SCC(=O)Nc2ccc(N3CCOCC3)c(Cl)c2)cc1` gave KCC2 mod 0.62, HSV replic up inactive, Measles CPE 32* and Arbovirus anti 3.
For Nc1nc(CSc2ccccn2)nc(Nc2ccccc2)n1 the results were KCC2 mod 0.66, HSV replic up inactive, Measles CPE 1 and Arbovirus anti -8.
Cc1sc2nc(CN3CCOCC3)[nH]c(=S)c2c1C was read as KCC2 mod 73*, HSV replic up inactive, Arbovirus anti 18 and ROMK primary 8.6*.
O=C(C1=C[C@@H](c2ccc(C(F)(F)F)cc2)C[C@@H](OCCCCO)O1)N1CCN(Cc2ccc3c(c2)OCO3)CC1 was read as KCC2 mod 0.047, HSV replic up inactive and Arbovirus anti -18.
Screening COc1ccc(OC)c(C2=NOC(C(=O)N3CCCc4ccccc43)C2)c1 (centres undefined) returned KCC2 mod 0.45, HSV replic up inactive, Measles CPE 52*, Arbovirus anti 4 and ROMK primary 0.04.
O=C(C1=C[C@H](c2ccccc2)C[C@H](OCc2ccc(CO)cc2)O1)N1CCCCCCC1 was read as KCC2 mod -0.49 and Arbovirus anti 2.
CC(C)Cn1c(CN(C)Cc2ccccc2)nc2c1c(=O)n(C)c(=O)n2C was read as KCC2 mod -1.2, HSV replic up inactive, Measles CPE 11 and Arbovirus anti -2.
Screening Clc1ccc(NC2(c3nnnn3C3CCCCC3)CCCCC2)cc1 returned KCC2 mod -0.23, HSV replic up inactive, Measles CPE 50*, Arbovirus anti -2 and ROMK primary 0.21.
`NC(=O)CC[C@@H]1NC(=O)[C@H](Cc2ccc(O)cc2)NC(=O)c2cc([N+](=O)[O-])cc(F)c2OCC[C@@H](C(N)=O)NC1=O` gave KCC2 mod -2, HSV replic up inactive, Measles CPE 31*, Arbovirus anti 0 and ROMK primary 0.46.
`Cc1csc(NC(=O)c2cccc(S(=O)(=O)N3CCN(C)CC3)c2)n1` gave HSV replic up inactive, Arbovirus anti -2 and ROMK primary -0.37.
O=S(=O)([O-])CCC[n+]1c(SCCCS(=O)(=O)O)sc2ccc(Cl)cc21 was read as KCC2 mod 0.17, HSV replic up inactive, Measles CPE 35*, Arbovirus anti 0 and ROMK primary -0.021.
Screening COc1cccc(OC)c1C(=O)N1CCN(S(=O)(=O)c2ccc(C)cc2)CC1 returned KCC2 mod 0.01, HSV replic up inactive, Measles CPE 42*, Arbovirus anti 4 and ROMK primary 0.3.
`Cc1cccc(C(=O)NC(=S)NNC(=O)c2cccs2)c1` gave KCC2 mod 34*, HSV replic up inactive, Measles CPE 4 and Arbovirus anti -17.
Screening Cc1cc(C)cc(C(=O)NC(=S)Nc2ccc3c(c2)OCCO3)c1 returned KCC2 mod 1, HSV replic up inactive, Measles CPE 17 and Arbovirus anti 0.
Screening CCC(C)c1ccc(NC(=O)CN(C)CC(=O)Nc2cccc(OC)c2)cc1 (centres undefined) returned KCC2 mod 0.44, HSV replic up inactive, Arbovirus anti -10 and ROMK primary 1.5.
`CO[C@H]1O[C@@H]2O[C@@]3(C)CC[C@H]4[C@H](C)CC[C@@H]([C@H]1C)[C@@]24OO3` gave HSV replic up inactive.
`Cc1nn(C)c(C)c1/C=N/N=C1\CCC2C3CCc4cc(O)ccc4C3CCC12C` (centres undefined) gave KCC2 mod 0.25, Measles CPE 4, Arbovirus anti -30 and ROMK primary 0.29.
Screening CCOC(=O)c1ccc(CNC(=O)CSc2nnnn2-c2ccc(Cl)cc2)o1 returned Measles CPE 43*, Arbovirus anti 2 and ROMK primary -0.85.
Screening O=C(NC(=S)Nc1ccccc1N1CCCC1)c1ccc([N+](=O)[O-])cc1 returned KCC2 mod 42*, HSV replic up inactive, Measles CPE 23, Arbovirus anti 8 and ROMK primary 0.13.
Screening COc1ccccc1NC(=O)c1ccc(S(=O)(=O)N2CCOCC2)cc1 returned HSV replic up inactive, Measles CPE 7, Arbovirus anti 1 and ROMK primary -0.87.
Screening CCOC(=O)c1cc(-c2ccccc2)n(CC(=O)Nc2ccc(OC)c(OC)c2)c1C returned KCC2 mod -0.18, HSV replic up inactive, Measles CPE 6, Arbovirus anti 10 and ROMK primary -0.62.
CC(C)NC(=S)N=Nc1c(O)[nH]c2ccc([N+](=O)[O-])cc12 was read as KCC2 mod 2, HSV replic up inactive, Arbovirus anti 4 and ROMK primary 0.93.
For COc1ccc(CNc2oc(Cc3cccc4ccccc34)nc2C#N)cc1 the results were KCC2 mod -5.2*, HSV replic up inactive, Measles CPE 6, Arbovirus anti -12 and ROMK primary -0.22.
FC(F)(F)c1cccc(NC(=S)Nc2cccc(NC(=S)Nc3cccc(C(F)(F)F)c3)n2)c1 was read as KCC2 mod 0.92 and HSV replic up inactive.
For CC(NC(=O)/C=C/c1ccco1)c1nc2ccccc2n1Cc1ccccc1F (centres undefined) the results were KCC2 mod 0.98, HSV replic up inactive, Measles CPE 17 and Arbovirus anti -2.
Screening Cc1cc(-c2cccs2)n[nH]1 returned KCC2 mod 1.7, HSV replic up inactive, Measles CPE 37*, Arbovirus anti 8 and ROMK primary 0.31.
O=C(Nc1ccc(F)cc1)Nc1ccccc1F was read as KCC2 mod -0.22, HSV replic up inactive, Arbovirus anti 4 and ROMK primary 0.056.
For O=C(ONC1=NCCCCC1)c1ccc([N+](=O)[O-])cc1 the results were KCC2 mod -1, HSV replic up inactive, Arbovirus anti 8 and ROMK primary -0.02.
O=[N+]([O-])c1ccccc1Oc1ccc(C(F)(F)F)cn1 was read as KCC2 mod 0.57, HSV replic up inactive, Arbovirus anti 1 and ROMK primary -0.38.
Screening CN(C)c1nnnn1-c1ccc(OC(F)(F)F)cc1 returned KCC2 mod 0.14 and Arbovirus anti 0.
For N#C/C=C1/NC(=O)c2ccccc2S1 the results were KCC2 mod 19*, HSV replic up inactive, Measles CPE 14, Arbovirus anti 3 and ROMK primary 0.72.
Screening CCc1ccc(CN(C)C(=O)CCc2nnc(Cc3cccc(C)c3)o2)nc1 returned KCC2 mod 0.72, HSV replic up inactive, Arbovirus anti 7 and ROMK primary 0.83.
NNC(=O)c1cc(-c2ccc(N)cc2)nc2ccc(Br)cc12 was read as KCC2 mod 0.61 and HSV replic up inactive.
CC(C)CCNC(=O)CCCOc1ccccc1 was read as KCC2 mod -0.17, HSV replic up inactive, Measles CPE 45*, Arbovirus anti 4 and ROMK primary 0.31.
O=C(COC(=O)c1cccc(S(=O)(=O)N2CCc3ccccc32)c1)Nc1ccc(Cl)cn1 was read as KCC2 mod -0.38, HSV replic up inactive, Measles CPE 35* and Arbovirus anti -1.
